The results in this text go back to PubChem BioAssay (Tox21).

Several values for one entry are separate records, joined by “and”; a condition that tells them apart may be missing. Equal values may be shown once. Results filed as inconclusive are left out. A structure can be active in one record and inactive in another. Activity calls are given as the source filed them. Unless noted, calls follow the shape of the dose curve; as a rule, active = well fitted curve in the direction sought with a large enough effect in the repeat runs; inconclusive = weak or mixed curves; inactive = no such curve, though single readings can be large; an effect the other way counts as inactive or inconclusive.

Assay [1] has as its target Estrogen receptor beta (Homo sapiens) (UniProt Q92731). Kind of assay: qHTS assay to identify small molecule agonists of the estrogen receptor beta (ER-beta) signaling pathway (AID 1259377; active = well fitted activation curve with a large enough effect in the signal ratio in the repeat runs, not every such curve was filed as active; the % refers to the signal ratio). The method in brief:
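A UAS-controlled beta-lactamase reporter in ER-beta-UAS-bla HEK293T cells reports receptor activation. Compounds act for 16 hr at 37C in 2% charcoal-stripped serum, and a FRET substrate is read by fluorescence after 2 hours.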
(qHTS replaces the single test concentration by a dilution series.)

Assay [2] has the same target. Kind of assay: qHTS assay to identify small molecule antagonists of the estrogen receptor beta (ER-beta) signaling pathway (AID 1259378; active = well fitted inhibition curve with a large enough effect in the signal ratio in the repeat runs, not every such curve was filed as active; the % refers to the signal ratio). The method in brief: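 Antagonist mode: compounds added to beta-lactamase reporter HEK293T ER-beta-UAS cells stimulated with E2 (1nM final), 16 hr at 37C. LiveBLAzer B/G FRET substrate, 2 hours room temperature, fluorescence read-out.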

Assay [3] can be described thus: qHTS assay to identify small molecule agonists of the androgen receptor (AR) signaling pathway in the presence of an antagonist - cell viability counter screen (AID 1259379).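 Also: MDA-kb2 human breast cancer cells carrying an MMTV luciferase reporter; series mostly up to about 92 µM; nearly all actives have a fitted effect of over 25% in size.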 In outline: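 In MDA-kb2 cells (human breast carcinoma, MMTV-luciferase), compounds at 15 concentrations plus 3.0uM nilutamide; 16 hr, 37C, 0% CO2; CellTiter-Fluor fluorescence read for viability.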

Assay [4] in a line: qHTS assay to identify small molecule agonists of the estrogen receptor beta (ER-beta) signaling pathway - cell viability counter screen (AID 1259380). Also: nearly all actives have a fitted effect of over 30% in size. Also: potency is read from the fitted curve at half-maximal effect. In outline:
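Viability of ER-beta-UAS-bla HEK293T cells was determined by CellTiter-Glo luminescence following 16 hr treatment with test compounds at 37C.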

Assay [5] has as its target Androgen receptor (Homo sapiens) (UniProt P10275). The assay is described as follows: qHTS assay to identify small molecule agonists of the androgen receptor (AR) signaling pathway in the presence of an antagonist (AID 1259381; calls by dose curve; also: nearly all actives have a fitted effect of over 15% in size). The method in brief:
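Here, 15-concentration compound series were pin-transferred onto MDA-kb2 MMTV-luciferase cells already dosed with nilutamide (3.0uM final). After 16hr at 37C, ONE-Glo was added and luminescence read 30min later at room temperature.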

A short description of assay [6]: qHTS assay to identify small molecule antagonists of the estrogen receptor beta (ER-beta) signaling pathway - cell viability counter screen (AID 1259382). Also: nearly all actives have a fitted effect of over 55% in size. Also: potency is read from the fitted curve at half-maximal effect.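 As to activity change, negative = cytotoxicity: HEK293T cells carrying ER-beta-UAS-bla reporter stimulated with estradiol; series mostly up to about 92 µM.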 In outline:
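Tox21 10K library tested in qHTS format on ER-beta-bla HEK293T cells stimulated with 1nM E2; 16 hr treatment at 37C. Same-well CellTiter-Glo luminescence served as the cell viability measure.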

The target of assay [7] is Estrogen receptor (Homo sapiens) (UniProt P03372). The assay is described as follows: qHTS assay to identify small molecule agonists of the estrogen receptor alpha (ER-alpha) signaling pathway in the presence of an antagonist (AID 1259383; calls by dose curve; also: top concentration of the series differs between compounds; nearly all actives have a fitted effect of over 15% in size). The method in brief:
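In VM7Luc4E2 cells, 4,000 per well, compounds at 15 concentrations were co-incubated 22hr at 37C with 10.0nM final ICI-182,780. Luminescence from the stably transfected 4×ERE-luciferase reporter was recorded 30min after ONE-Glo addition.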

The nature of assay [8]: qHTS assay to identify small molecule agonists or antagonists of the thyroid stimulating hormone receptor (TSHR) signaling pathway - wild type cell line counter screen (AID 1259384; calls by dose curve). In outline: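 Counter screen in untransfected Hek293: compounds (15-point titration, triplicate) plus phosphodiesterase inhibitor Ro20-1724 added after 18 h plating; 30 min RT. Intracellular cAMP via competitive d2/cryptate immunoassay, 1 h incubation.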

Assay [9] deals with Thyrotropin receptor (Homo sapiens) (UniProt P16473). Kind of assay: qHTS assay to identify small molecule antagonists of the thyroid stimulating hormone receptor (TSHR) signaling pathway (AID 1259385; calls by dose curve; also: nearly all actives have a fitted effect of over 20% in size). In outline: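 Antagonist mode: compound-treated TSHR-expressing HEK293 cells were stimulated with 1.5 ng/mL TSH (final) in presence of Ro20-1724 for 30 min at RT. HTRF cAMP detection after 1 h; each compound tested at 15 concentrations, triplicate.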
Chain of Thyrotropin receptor (Homo sapiens) (P16473 whole entry, looked up): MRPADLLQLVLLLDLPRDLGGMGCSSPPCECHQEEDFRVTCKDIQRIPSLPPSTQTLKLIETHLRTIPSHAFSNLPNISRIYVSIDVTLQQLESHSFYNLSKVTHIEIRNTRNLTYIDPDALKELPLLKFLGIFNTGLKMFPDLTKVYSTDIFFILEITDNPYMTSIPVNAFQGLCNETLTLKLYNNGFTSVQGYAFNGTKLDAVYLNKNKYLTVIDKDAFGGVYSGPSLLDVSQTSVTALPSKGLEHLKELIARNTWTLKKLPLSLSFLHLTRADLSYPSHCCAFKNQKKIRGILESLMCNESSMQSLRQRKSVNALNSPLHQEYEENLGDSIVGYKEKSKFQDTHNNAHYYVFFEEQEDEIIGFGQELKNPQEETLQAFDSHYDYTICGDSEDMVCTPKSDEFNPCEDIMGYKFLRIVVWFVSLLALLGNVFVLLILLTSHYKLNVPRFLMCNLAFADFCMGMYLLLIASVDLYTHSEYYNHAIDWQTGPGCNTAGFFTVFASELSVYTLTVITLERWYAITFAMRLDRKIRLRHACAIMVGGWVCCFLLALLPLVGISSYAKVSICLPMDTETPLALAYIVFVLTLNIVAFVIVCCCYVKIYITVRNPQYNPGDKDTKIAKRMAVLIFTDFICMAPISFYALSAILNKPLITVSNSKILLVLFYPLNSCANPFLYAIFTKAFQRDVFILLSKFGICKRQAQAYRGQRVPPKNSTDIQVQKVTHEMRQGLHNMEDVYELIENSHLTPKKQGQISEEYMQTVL

The nature of assay [10]: qHTS assay to identify small molecule agonists of the estrogen receptor alpha (ER-alpha) signaling pathway in the presence of an antagonist - cell viability counter screen (AID 1259386).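 Also: series mostly up to about 92 µM; cells exposed to compounds for 22 h at 37 °C before the viability read; nearly all actives have a fitted effect of over 30% in size.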 The method in brief:
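Fluorescent CellTiter-Fluor viability signal from VM7Luc4E2 cells, with the reagent added during the final hour of a 22hr compound exposure at 37C in the presence of 10.0nM ICI-182,780.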

Assay [11] addresses Progesterone receptor (Homo sapiens) (UniProt P06401). Kind of assay: qHTS assay to identify small molecule agonists of the progesterone receptor (PR) signaling pathway (AID 1346784; calls by dose curve; also: nearly all actives have a fitted effect of over 30% in size). The method in brief:
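Agonist mode, quantitative HTS format in a HEK 293T line expressing a UAS-controlled beta-lactamase reporter; 16 hr compound exposure at 37C in 2% charcoal-stripped FBS, then LiveBLAzer B/G FRET fluorescence.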

For assay [12] the target is unchanged. The assay is described as follows: qHTS assay to identify small molecule antagonists of the progesterone receptor (PR) signaling pathway (AID 1346795; active = well fitted inhibition curve with a large enough effect in the signal ratio in the repeat runs, not every such curve was filed as active; the % refers to the signal ratio). In outline: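 HEK293T PR-UAS-bla reporter cells in charcoal-stripped serum (2%) received compound after a 6 hr settling period, followed by R5020 agonist at 1 nM final; 16 hr incubation preceded the FRET substrate step and fluorescence measurement.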

A short description of assay [13]: qHTS assay to identify small molecule antagonists of the progesterone receptor (PR) signaling pathway - cell viability counter screen (AID 1346798). Also: series mostly up to about 92 µM; nearly all actives have a fitted effect of over 50% in size. The method in brief:
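Same-well multiplex: after 16 hr at 37C with compound and R5020 stimulation, HEK293T cells carrying a UAS-bla reporter received LiveBLAzer substrate (2 hr RT), then CellTiter-Glo (30 min RT) for luminescent viability.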

Assay [14] is described as follows: qHTS assay to identify small molecule agonists of the progesterone receptor (PR) signaling pathway - cell viability counter screen (AID 1346799; calls by dose curve; also: nearly all actives have a fitted effect of over 45% in size; also: potency is read from the fitted curve at half-maximal effect). In outline: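 Counter screen for cytotoxicity: compound-treated PR-UAS-bla HEK293T cells (16 hr, 37C, 5% CO2) were assayed with CellTiter-Glo, luminescence measured after 30 min at room temperature.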
The nature of assay [15]: qHTS assay to identify small molecule agonists of the TGF-beta/Smad signaling pathway - cell viability counter screen (AID 1346829). Also: nearly all actives have a fitted effect of over 45% in size. Also: potency is read from the fitted curve at half-maximal effect. As to activity change, negative = cytotoxicity: top concentration of the series differs between compounds. The method in brief: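 Same-well cytotoxicity: CellTiter-Glo added after the 2 hr room-temperature beta-lactamase substrate step, luminescence measured 30 min later; cells had 5 hr of compound at 37 C.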
The nature of assay [16]: qHTS assay to identify small molecule agonists of the TGF-beta/Smad signaling pathway (AID 1346859; active = well fitted activation curve with a large enough effect in the signal ratio in the repeat runs, not every such curve was filed as active; the % refers to the signal ratio; also: series mostly up to about 77 µM). In outline:
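Smad-responsive beta-lactamase reporter cells (HEK 293T) received compounds from DMSO stocks after overnight attachment, were incubated 5 hr, then treated 2 hr with FRET substrate before dual-emission fluorescence measurement (405 nm excitation).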

Assay [17] concerns the target Thyrotropin-releasing hormone receptor (Homo sapiens) (UniProt P34981). The assay is described as follows: qHTS assay to identify small molecule antagonists of the thyrotropin-releasing hormone receptor (TRHR) signaling pathway (AID 1346877; active = well fitted inhibition curve with a large enough effect in the repeat runs, not every such curve was filed as active; also: series mostly up to about 51 µM). In outline: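 In this cell-based calcium flux format, HEK293 cells expressing TRHR received test compound for 5 min before the agonist TRH (1 nM final). Dye loading lasted 2 h at 37 °C.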

For assay [18] the target is unchanged. The assay is described as follows: qHTS assay to identify small molecule agonists of the thyrotropin-releasing hormone receptor (TRHR) signaling pathway (AID 1346891; calls by dose curve; also: series mostly up to about 58 µM). In outline:
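Agonist-mode calcium mobilisation screen: TRHR-transfected HEK293 cells cultured overnight (18 h), dye-loaded for 2 h at 37 °C, exposed to compounds, and monitored by fluorescence for 3 min.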

Assay [19] can be described thus: Human pregnane X receptor (PXR) small molecule agonists, qHTS cell viability counter screen (AID 1346977). Also: nearly all actives have a fitted effect of over 50% in size. Also: potency is read from the fitted curve at half-maximal effect. In outline: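 Measures live-cell protease fluorescence (CellTiter-Fluor) in PXR-Luc HepG2 cells treated 24hr with compounds at 37C. Cells had 5hr to attach before pin transfer of DMSO solutions.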
Assay [20] is described as follows: qHTS assay to identify small molecule antagonists of the TGF-beta/Smad signaling pathway - cell viability counter screen (AID 1346824). Also: nearly all actives have a fitted effect of over 50% in size. In outline: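 Cytotoxicity counter-screen run in the same wells as the beta-lactamase Smad reporter read: CellTiter-Glo luminescence after 30 min at room temperature. HEK 293T SBE-bla cells had 5 hr compound exposure at 37 C with TGF-beta1 (0.25 ng/mL stock).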
% is scaled to controls: 0 for no effect and ±100 for the full control effect.

Chain of Estrogen receptor (Homo sapiens) (P03372 whole entry, looked up): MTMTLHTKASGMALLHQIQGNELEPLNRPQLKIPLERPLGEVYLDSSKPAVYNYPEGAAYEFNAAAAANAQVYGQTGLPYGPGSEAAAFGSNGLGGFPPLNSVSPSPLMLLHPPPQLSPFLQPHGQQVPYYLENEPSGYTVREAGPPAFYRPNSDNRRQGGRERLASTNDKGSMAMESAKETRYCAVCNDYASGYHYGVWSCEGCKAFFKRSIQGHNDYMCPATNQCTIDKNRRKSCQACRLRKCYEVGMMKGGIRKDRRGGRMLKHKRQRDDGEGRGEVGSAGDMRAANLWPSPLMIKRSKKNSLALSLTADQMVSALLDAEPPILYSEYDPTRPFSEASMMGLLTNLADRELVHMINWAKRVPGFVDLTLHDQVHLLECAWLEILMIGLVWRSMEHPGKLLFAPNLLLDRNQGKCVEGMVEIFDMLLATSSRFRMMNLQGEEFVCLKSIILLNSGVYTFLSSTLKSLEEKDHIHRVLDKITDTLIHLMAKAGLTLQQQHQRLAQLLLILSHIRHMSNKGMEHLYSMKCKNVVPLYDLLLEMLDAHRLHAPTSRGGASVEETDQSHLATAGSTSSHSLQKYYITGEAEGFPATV
Chain of Progesterone receptor (Homo sapiens) (P06401 whole entry, looked up): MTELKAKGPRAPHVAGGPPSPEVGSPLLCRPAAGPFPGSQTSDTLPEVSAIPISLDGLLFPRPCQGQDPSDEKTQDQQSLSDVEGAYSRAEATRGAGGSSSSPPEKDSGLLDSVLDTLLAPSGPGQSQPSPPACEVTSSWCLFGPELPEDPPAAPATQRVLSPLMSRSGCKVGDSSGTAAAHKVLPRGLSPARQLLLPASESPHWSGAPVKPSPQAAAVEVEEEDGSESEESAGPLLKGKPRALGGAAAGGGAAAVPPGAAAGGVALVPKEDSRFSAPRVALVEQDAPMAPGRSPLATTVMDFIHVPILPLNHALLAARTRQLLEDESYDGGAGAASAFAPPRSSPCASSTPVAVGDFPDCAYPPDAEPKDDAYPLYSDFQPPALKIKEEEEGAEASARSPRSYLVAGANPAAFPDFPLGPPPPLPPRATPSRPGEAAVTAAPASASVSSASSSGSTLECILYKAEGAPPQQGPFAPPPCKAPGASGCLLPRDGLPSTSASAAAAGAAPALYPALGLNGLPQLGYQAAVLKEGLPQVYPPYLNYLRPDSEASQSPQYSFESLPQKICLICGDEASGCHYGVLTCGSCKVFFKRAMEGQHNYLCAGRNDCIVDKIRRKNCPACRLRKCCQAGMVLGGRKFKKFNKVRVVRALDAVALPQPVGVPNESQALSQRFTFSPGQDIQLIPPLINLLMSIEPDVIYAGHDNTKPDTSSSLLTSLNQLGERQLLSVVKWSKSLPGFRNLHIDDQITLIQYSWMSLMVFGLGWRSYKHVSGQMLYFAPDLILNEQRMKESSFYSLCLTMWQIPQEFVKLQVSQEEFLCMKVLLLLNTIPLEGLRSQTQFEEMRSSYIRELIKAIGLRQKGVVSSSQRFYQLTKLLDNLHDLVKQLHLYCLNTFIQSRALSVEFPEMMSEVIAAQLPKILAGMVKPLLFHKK
Chain of Estrogen receptor beta (Homo sapiens) (Q92731 whole entry, looked up): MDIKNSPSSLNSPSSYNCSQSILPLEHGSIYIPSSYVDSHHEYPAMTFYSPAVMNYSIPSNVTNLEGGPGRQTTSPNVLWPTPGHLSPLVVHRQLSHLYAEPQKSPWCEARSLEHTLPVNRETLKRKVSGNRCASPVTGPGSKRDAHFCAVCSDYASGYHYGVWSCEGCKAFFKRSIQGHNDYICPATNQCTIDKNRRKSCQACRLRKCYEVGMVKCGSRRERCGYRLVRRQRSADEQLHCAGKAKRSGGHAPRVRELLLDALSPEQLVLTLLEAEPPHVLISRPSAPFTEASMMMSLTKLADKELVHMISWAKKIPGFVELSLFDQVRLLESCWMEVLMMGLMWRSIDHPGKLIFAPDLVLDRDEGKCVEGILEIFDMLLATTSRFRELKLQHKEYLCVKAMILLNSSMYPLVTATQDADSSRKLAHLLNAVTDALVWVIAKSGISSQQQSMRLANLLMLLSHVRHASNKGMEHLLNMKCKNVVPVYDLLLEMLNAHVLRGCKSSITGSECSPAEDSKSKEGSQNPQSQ
Chain of Androgen receptor (Homo sapiens) (P10275 whole entry, looked up): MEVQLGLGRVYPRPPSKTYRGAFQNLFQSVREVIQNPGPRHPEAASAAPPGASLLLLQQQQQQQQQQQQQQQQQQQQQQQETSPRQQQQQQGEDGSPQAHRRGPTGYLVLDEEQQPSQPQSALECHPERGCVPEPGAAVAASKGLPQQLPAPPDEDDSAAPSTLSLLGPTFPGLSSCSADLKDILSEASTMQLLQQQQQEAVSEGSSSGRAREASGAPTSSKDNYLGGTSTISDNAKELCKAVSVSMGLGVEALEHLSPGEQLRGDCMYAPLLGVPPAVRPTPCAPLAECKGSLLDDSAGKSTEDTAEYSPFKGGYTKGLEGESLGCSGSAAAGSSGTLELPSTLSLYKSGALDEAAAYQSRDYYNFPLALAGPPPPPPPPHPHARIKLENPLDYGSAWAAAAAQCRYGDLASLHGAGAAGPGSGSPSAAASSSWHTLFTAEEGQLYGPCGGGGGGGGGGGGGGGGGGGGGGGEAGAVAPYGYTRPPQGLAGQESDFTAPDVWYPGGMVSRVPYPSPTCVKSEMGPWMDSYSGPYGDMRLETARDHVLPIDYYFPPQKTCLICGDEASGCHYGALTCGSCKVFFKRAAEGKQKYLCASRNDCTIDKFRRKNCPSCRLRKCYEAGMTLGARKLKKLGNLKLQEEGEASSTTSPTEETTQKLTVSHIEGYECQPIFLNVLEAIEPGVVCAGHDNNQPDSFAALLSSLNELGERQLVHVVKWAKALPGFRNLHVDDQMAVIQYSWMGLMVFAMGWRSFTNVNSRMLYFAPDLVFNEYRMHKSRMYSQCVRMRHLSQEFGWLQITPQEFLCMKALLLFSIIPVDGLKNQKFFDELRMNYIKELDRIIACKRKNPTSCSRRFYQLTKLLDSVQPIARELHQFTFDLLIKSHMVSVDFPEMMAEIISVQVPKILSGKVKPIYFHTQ
Chain of Thyrotropin-releasing hormone receptor (Homo sapiens) (P34981 whole entry, looked up): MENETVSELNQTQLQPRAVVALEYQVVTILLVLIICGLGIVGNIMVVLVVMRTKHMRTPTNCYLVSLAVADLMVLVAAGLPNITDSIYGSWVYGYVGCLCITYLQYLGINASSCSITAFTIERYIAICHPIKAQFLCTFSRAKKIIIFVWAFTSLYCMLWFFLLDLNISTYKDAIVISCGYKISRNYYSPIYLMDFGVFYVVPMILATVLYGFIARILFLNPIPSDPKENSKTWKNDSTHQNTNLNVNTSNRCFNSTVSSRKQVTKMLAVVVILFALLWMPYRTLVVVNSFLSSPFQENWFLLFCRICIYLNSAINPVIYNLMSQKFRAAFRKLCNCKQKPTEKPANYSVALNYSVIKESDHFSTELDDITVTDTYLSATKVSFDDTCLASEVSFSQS

Turning to `CCOc1ccc(NC(C)=O)cc1`, the Potency entry in assay [1], in assay [2], in assay [3], in assay [4], in assay [5] and in assay [6] was “inactive” throughout. Moreover, the Potency entry in assay [7], in [8], in [9], in [10], in assay [11] and in assay [12] was “inactive” each time. Also, the Potency entry in [13], in [14], in [15], in [17], in assay [18] and in assay [19] was “inactive” each time. The call in [16] was inactive.
`O=c1[nH]cc(F)c(=O)[nH]1`: the Potency result in [1], in assay [2], in assay [3], in [7], in assay [8] and in assay [9] was “inactive” each time. Also, the Potency result in assay [10], in assay [11], in [12], in [20], in [15] and in [17] was “inactive” throughout. Moreover, the Potency entry in assay [18] and in assay [19] was “inactive” throughout. For the same compound, the Potency is 10.1 µM (active) and 12.5 µM (active) and inactive in [4]; 14.2 µM (active) and inactive in assay [6]; 28.3 µM (active) and inactive in assay [14]. The outcome in assay [16] was inactive.
As for `C/C=C/C=C/C(=O)O`, the Potency result in assay [1], in assay [2], in [3], in [6], in assay [8] and in assay [9] was “inactive” throughout. Further, the Potency result in [10], in [11], in assay [12], in assay [13], in [14] and in assay [15] was “inactive” in each case. Further, the Potency result in assay [17], in [18] and in [19] was “inactive” throughout. Moreover, the activity change, negative = cytotoxicity in assay [4] was -4.84% [at 8.39 µM] (inactive). The compound was called inactive in assay [16].
For the compound `CCc1nc(N)nc(N)c1-c1ccc(Cl)cc1`, the Potency entry in assay [1], in assay [3], in assay [6], in [7], in assay [10] and in assay [11] was “inactive” throughout. The Potency entry in [13], in assay [14] and in [20] was “inactive” throughout. Moreover, the Potency was 21.7 µM (active) and 18.8 µM (active) in assay [4]; “inactive and 16.9 µM (active)” in assay [15]; 49.3 µM (active) in assay [19]. Also, the compound was called inactive in assay [16].
In the case of `NS(=O)(=O)O`, the Potency entry in assay [1], in [2], in assay [3], in assay [4], in [6] and in [10] was “inactive” throughout. The Potency result in [11], in assay [12], in assay [13], in [14], in assay [15] and in [19] was “inactive” in each case. Also, the result in assay [16] was inactive.
For `O=CC(=O)c1ccccc1`, the Potency result in [1], in [2], in assay [3], in assay [4], in assay [6] and in assay [7] was “inactive” in each case. In addition, the Potency result in assay [8], in assay [10], in assay [11], in assay [12], in assay [13] and in assay [14] was “inactive” in each case. Moreover, the Potency result in assay [15], in assay [17], in [18] and in assay [19] was “inactive” in each case. In addition, in [16], the outcome was inactive.
As for `O=C(O)CC(O)C(=O)O` (stereo not drawn), the Potency result in assay [1], in [2], in assay [3], in assay [4], in [6] and in assay [8] was “inactive” in each case. For the same compound, the Potency result in assay [9], in [10], in [13], in assay [14], in assay [20] and in assay [15] was “inactive” in each case. Besides, the Potency result in assay [17], in assay [18] and in assay [19] was “inactive” in each case. Further, in [16], the compound was classed as inactive.
